# Results reported in PubChem BioAssay (NCATS).
# Inconclusive results are not listed. The source made the active and inactive calls. Calls follow the shape of the dose curve; as a rule, active = well fitted inhibition curve with a large enough effect; inconclusive = small, poorly fitted or top-dose-only effect; inactive = flat fitted curve, though single readings scatter.
# Assay: Cytometry Cell-Based qHTS for Inhibitors of the mTORC1 Signaling Pathway in MEF cells (AID 2668);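 as to activity change, negative = inhibition: Tsc2-/- p53-/- mouse embryonic fibroblasts stably re-expressing wild-type Tsc2; percent cells positive for phospho-rpS6 Ser235/236 relative to propidium iodide stain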
# Settings: mTORC1 pathway readout; series mostly up to 38.3 µM; activity change, negative = inhibition: at the top concentration
# Description: NIH Molecular Libraries Probe Production Centers Network [MLPCN]
# NIH Chemical Genomics Center [NCGC]
# Assay Submitter (PI): Blenis, John; Hoffman, Greg; Harvard University
# NCGC Assay Overview: The mammalian target of rapamycin (mTOR) is an intracellular serine/threonine kinase Aberrant regulation of mTOR signaling plays a causative role in a number of human diseases, including cancer, benign tumors such as lymphangioleiomyomatosis (LAM) and Tuberous Sclerosis Complex (TSC), and metabolic diseases such as diabetes and obesity. This project aims to identify inhibitors of ribosomal protein S6 (rpS6) phosphorylation. The phosphorylation of rpS6 is a key event downstream of mTOR activation. The assay uses a phospho-specific antibody of phospho-rpS6 to detect inhibitors of mTOR activation. Mutations in the Tsc1 and Tsc2 genes are the underlying genetic lesions responsible for TSC, causing constitutive activation of the mTORC1 pathway and leading to profound effects on cell metabolism. Aberrant metabolism in cancer has recently received significant attention as a target to develop therapeutic agents in the treatment of cancer.1 As Tsc2-/- cells have lost the ability to respond to energy and growth factor deprivation, these cells are unable to properly down regulate cellular biosynthetic processes in response to metabolic stress, and are thus extremely sensitive to glucose deprivation-induced death.2 A central goal of this project is to explore the unique cell survival and metabolic properties of cells with Tsc1 or Tsc2 by screening for compounds that selectively target the Tsc2-/- MEFs by screening both Tsc2-/- and WT MEF cell lines. We hope to better understand these aspects of TSC physiology in order to exploit them for therapeutic benefit.
# NCGC Acumen Assay Protocol:
# For quantitative high throughput analysis of mTORC1 signaling, we developed a cell-based assay for immuno-fluorescence based detection of rpS6 phosphorylation on the Acumen Explorer that will be used a platform for the primary small molecule screen. Mouse embryonic fibroblasts (MEFs) are cultured in 1536-well plates using DMEM + 10% FBS. Twenty-four hrs after plating, test compounds (solubilized in DMSO) are delivered and incubated with the cells for 24 hrs at 37 degree Celsius. Following the incubation, media with compound is aspirated and the cells are fixed in 4% paraformaldehyde (PFA) containing PBS + 0.2% TX-100. Next, PFA is aspirated, cells are washed two times with PBS plus 0.2% TX-100 and the cells are blocked for 1 hr at room temperature (blocking buffer: LiCOR Blocking Buffer plus 0.2% TX-100). This is followed by aspiration and staining with Alexa-488 conjugated-phospho-rpS6 Ser235/236 antibody for 2 hours at room temperature (Cell Signaling Technology # 4803, 1:50 dilution in blocking buffer). Cells are washed two times with PBS plus 0.2% TX-100, and stained with 10 uM propidium iodide (PI) for 20-25 minutes for cell number measurement (1:500 dilution of Hoescht staining is also added for IN Cell imaging). The plates are scanned on the Acumen Explorer laser scanning instrument (TTP Labtech) using the 488nm laser for simultaneous excitation of the Alexa-488 and PI. The fluorescence emission from the Alexa-488 conjugated rpS6 phospho-235/236 antibody staining is selected using a […] band pass filter. Fluorescence emission from the PI stain is selected using a 575-640 nm band pass filter. The normalized phospho-S6 staining is calculated as the ratio of the integrated Alexa 488 intensity divided by the integrated PI intensity for the single concentration rapamycin control (7.5 nM) and DMSO columns. […] Inhibition of the pathway is defined based on the normalized phospho-S6 intensity in rapamycin treated cells. […]
# Potency is read from the fitted curve at half-maximal effect.
Structure (SMILES),"activity change, negative = inhibition",Potency
Nc1cc(Cl)c(NC2=NCCN2)c(Cl)c1,-1.01% (inactive),
N[C@H](CO)C(=O)O,6.2% (inactive),
C1CCc2nnnn2CC1,0.26% (inactive),
CNCCC(Oc1ccccc1C)c1ccccc1 (centres undefined),-0.651% (inactive),
O=C(O)c1cc2cc(Cc3cccnc3)ccc2o1,-4.21% (inactive),
CC1(C)CCC(NC(=O)[C@@H](N)CCC(=O)O)CC1,3.65% (inactive),
O=C1CCC(c2ccc(-n3ccnc3)cc2)=NN1,17% (inactive),
C[C@]12CC[C@@H]3c4ccc(O)cc4CC[C@H]3[C@@H]1CC[C@@H]2O,4.21% (inactive),
CCCC1O[C@@H]2C[C@H]3[C@@H]4CCC5=CC(=O)C=C[C@]5(C)[C@H]4[C@@H](O)C[C@]3(C)[C@]2(C(=O)CO)O1 (some centres undefined),-28.3% (inactive),
C[C@@H]1C(=O)NC2=Nc3cccc(Cl)c3CN21,-9.62% (inactive),
CC(=O)O[C@H]1C[C@@H]2CC[C@@H]3[C@H](CC[C@@]4(C)[C@H]3C[C@H]([N+]3(C)CCCCC3)[C@@H]4OC(C)=O)[C@@]2(C)C[C@@H]1[N+]1(C)CCCCC1,-0.0981% (inactive),
CC(C)COC(=O)OCN1C(=O)CN(CCN2CC(=O)N(COC(=O)OCC(C)C)C(=O)C2)CC1=O,-7.25% (inactive),
CCCn1c(=O)[nH]c(=O)c2[nH]cnc21,-4.31% (inactive),
C[N+]1(CCCCC[N+]2(C)CCCC2)CCCC1,5.13% (inactive),
COc1cc(NS(C)(=O)=O)ccc1Nc1c2ccccc2nc2ccccc12,,521 nM (active)
COC(=O)[C@H]1[C@H]2C[C@H]3c4[nH]c5ccccc5c4CCN3C[C@H]2CC[C@@H]1O,1.36% (inactive),
N[C@@H](Cc1cnc[nH]1)C(=O)O,4.16% (inactive),
CCC(NC(C)C)C(O)c1ccc(O)c(O)c1 (centres undefined),-23% (inactive),
CC(CCc1ccccc1)NCC(O)c1ccc(O)c(C(N)=O)c1 (centres undefined),5.41% (inactive),
